In PubChem BioAssay AID777 (Sanford-Burnham Center for Chemical Genomics, 2007):
The whole screen tested about 96,000 compounds, of which about 19,000 (20%) were called active. Only a sample is shown. A number with no mark means an inactive call.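 How the source made its calls: active means blocking of liver enzyme CYP2C9 beyond about 50% at 5 µM (limit read from the data); inactive means the rest.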

The compounds below were run against Cytochrome P450 2C9 (Homo sapiens) (UniProt P11712) (assay: blockers of cytochrome P450 2C9 activity – biochemical, luminescence, ADME assay, primary screen (AID 777)). Details: CYP2C9 Supersomes, luciferin-H conversion, at 5 µM, hits give high values.
Sequence of Cytochrome P450 2C9 (Homo sapiens) (P11712 whole entry, looked up): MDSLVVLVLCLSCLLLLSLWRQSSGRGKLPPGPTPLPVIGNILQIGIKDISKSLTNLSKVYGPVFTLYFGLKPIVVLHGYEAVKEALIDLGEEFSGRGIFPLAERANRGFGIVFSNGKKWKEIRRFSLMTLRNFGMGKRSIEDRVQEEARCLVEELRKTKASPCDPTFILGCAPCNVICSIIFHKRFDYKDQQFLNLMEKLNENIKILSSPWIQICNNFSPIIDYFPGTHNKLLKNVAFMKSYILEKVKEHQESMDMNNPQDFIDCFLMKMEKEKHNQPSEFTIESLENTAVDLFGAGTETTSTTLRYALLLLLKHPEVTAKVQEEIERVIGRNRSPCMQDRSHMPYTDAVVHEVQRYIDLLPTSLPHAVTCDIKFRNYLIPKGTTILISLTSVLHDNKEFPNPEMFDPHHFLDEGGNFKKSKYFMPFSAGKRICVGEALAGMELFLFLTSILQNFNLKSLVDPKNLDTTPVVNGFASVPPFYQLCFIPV

| SMILES | inhibition |
| --- | --- |
| COc1ccc(-n2c(SCC(=O)OC(C)C)nnc2-c2ccccn2)cc1 | -13.5% |
| COc1ccc(Cl)cc1C(=O)NCC#N | -80.7% |
| CCOc1cccc(=O)c2c(C)n(CC3CCCO3)c(C)c12 (centres undefined) | 59.7% (active) |
| CC(C)c1ccc(NS(=O)(=O)c2cn(C)c(=O)n(C)c2=O)cc1 | -7.9% |
| CCOc1cccc(C(=O)Nc2cnn(Cc3ccccc3)c2)c1 | 10.6% |
| O=C(c1ccco1)N1CCN(C(=O)C2c3ccccc3Oc3ccccc32)CC1 | 58.3% (active) |
| CCOC(=O)c1nnn(CC(=O)Nc2cccc(F)c2)c1C(=O)OCC | 60.3% (active) |
| COc1cccc(/C=N/NC(=O)c2cccc([N+](=O)[O-])c2)c1OS(=O)(=O)c1ccc(C)cc1 | 1.8% |
| CSCCC(NS(=O)(=O)c1ccc2c(c1)oc(=O)n2C)C(=O)NC1CCCc2ccccc21 (centres undefined) | -0.6% |
| O=C(Nc1ccncc1)c1c(F)cccc1F | 40.2% |
| O=c1c2ccccc2oc2nc3n(c(=O)c12)CCCS3 | -21.3% |
| O=c1ccc2cc(S(=O)(=O)N3CCN(c4ccccc4)CC3)ccc2o1 | 5.5% |
| CCN(CC)S(=O)(=O)c1ccc(N2CCOCC2)c(C(=O)O)c1 | 19.3% |
| Cc1sc(NC(=O)C2C3CCC(O3)C2C(=O)O)c(C(=O)OC(C)C)c1-c1ccc(Cl)cc1 (centres undefined) | 9.3% |
| N/C(=N\OC(=O)CCc1ccccc1)c1ccc(Cl)cc1 | 8.3% |
| CC(=O)Nc1ccc(S(=O)(=O)Nc2nc3n(n2)C(c2ccccc2)CC(=O)N3)cc1 (centres undefined) | -3.6% |
| C=C(C)C(=O)Nc1cccc(C(C)=O)c1 | 1.4% |
| Cn1c(/C(C#N)=C2/CCCCCN2)nc2ccccc21 | 29.5% |
| Cc1c(C(=O)CN2CCOCC2)[nH]c2ccccc12 | -15.8% |
| COc1ccc(CC(=O)Nc2ccc3c(c2)CCC3)cc1S(=O)(=O)N1CCOCC1 | 59.8% (active) |
| CC1CCCCN1CC(=O)NCc1ccc2c(c1)OCO2 (centres undefined) | -6.6% |
| COc1ccc(CCN(Cc2cc3cccc(C)c3[nH]c2=O)C(=O)N2CCCC2)cc1OC | 32.5% |
| CN1CCN(Cc2nc3c(c(=O)n(C)c(=O)n3C)n2Cc2cccc3ccccc23)CC1 | -8.7% |
| COc1ccc(C(=O)c2oc3ccc(Br)cc3c2NC(C)=O)cc1 | 1.7% |
| COC(CCN(C)C)(c1ccccc1)c1ccccc1 | -2.1% |

| SMILES | inhibition |
| --- | --- |
| O=C(NC1(C(F)(F)F)N=C2SCCN2C1=O)c1ccco1 (centres undefined) | -10% |
| CC1=CC(C)(C)NC(=S)N1c1ccccc1 | 13.8% |
| CCN=C1SC(CC(=O)Nc2ccc(C)cc2)C(=O)N1CC (centres undefined) | -8.7% |
| O=C(C1CCCO1)N(Cc1ccccc1)c1ccccc1 (centres undefined) | -4% |
| CCOc1cc(C(=S)N2CCOCC2)ccc1O | -10.2% |
| Cn1c(=O)oc2cc(S(=O)(=O)N3CCC(C(=O)Nc4ccc(OC(F)(F)F)cc4)CC3)ccc21 | -62.7% |
| CC(=O)N(CC1CCCO1)C1(C(=O)NC2CCCC2)CCCCC1 (centres undefined) | -7.3% |
| CS(=O)(=O)N(Cc1ccc(Cl)cc1)c1ccc(C(=O)NCCSCc2ccco2)cc1 | 74.1% (active) |
| COc1ccc(S(=O)(=O)Nc2ccc(S(=O)(=O)N3CCCCC3)cc2)cc1OC | 93.3% (active) |
| O=C(c1ccco1)N(Cc1nc2ccccc2c(=O)[nH]1)C1CCCC1 | -20.5% |
| COc1ccccc1-n1cnc2cc(C(=O)NCC3CCCO3)ccc21 (centres undefined) | -36.5% |
| COC(=O)c1ccccc1NC(=O)CN(Cc1ccccc1)S(C)(=O)=O | 27.6% |
| COC(=O)N1CN(C(=O)OC)CN(C(=O)OC)C1 | -12.2% |
| O=C(c1cccc(C(=O)N2CCN(c3ccc(F)cc3)CC2)c1)N1CCN(c2ccc(F)cc2)CC1 | 84.6% (active) |
| CC1(C)Cc2cccc(OCC(=O)Nc3nccs3)c2O1 | 31% |
| CC(C)=C(NC(=O)c1ccco1)C(=O)NCCc1nc2ccccc2[nH]1 | -29.7% |
| CCSc1ccccc1C(=O)NCc1ccc(OC)cc1 | 53.8% (active) |
| COc1ccc(NC(=S)N2N=CCC2c2ccccc2)cc1 (centres undefined) | 10.8% |
| C=CCn1c(C(C)NC(=O)CC)nc2ccccc21 (centres undefined) | -3.6% |
| Cc1nc2ccccc2c(-c2ccccc2)c1C(=O)c1ccccc1 | 19.7% |
| CC1(C)COC(c2cccn2Cc2ccccc2Cl)=N1 | 13.6% |
| Cc1nnc(NC(=O)CSc2nccn2-c2cccc(C)c2C)s1 | 39.9% |
| Cc1cccc(OCc2nnc(SCC(=O)N3CCN(C(=O)c4ccco4)CC3)n2C)c1C | 5.9% |
| CCc1nnc(NS(=O)(=O)c2ccc(NS(=O)(=O)c3ccccc3)cc2)s1 | 77.5% (active) |
| COc1ccc(OC)c(NC(=O)CSc2nc(N)c(-c3ccccc3)c(=O)[nH]2)c1 | 29.2% |

| SMILES | inhibition |
| --- | --- |
| Cc1cccc(N(CC(O)CN(C)C)S(=O)(=O)c2ccccc2)c1 (centres undefined) | 7.4% |
| C=CCSc1nc2ccccc2[nH]1 | -21% |
| Cc1ccc(NC(=O)N2CCC(c3nc4c(nnn4Cc4c(F)cccc4Cl)c(=O)[nH]3)CC2)cc1 | 87.7% (active) |
| N#CC(=C1CCCC1)c1nc(-c2ccc(Cl)cc2)cs1 | -6.8% |
| CC(C)Oc1ccc(C2NC(=O)NC2=O)cc1 (centres undefined) | -28.2% |
| Cc1nnc(NCCO)c2ccccc12 | -5.4% |
| COc1ccc(-c2nc(CCNC(=O)c3ccc(Br)o3)cs2)cc1 | 62.2% (active) |
| O=C(OCC#CCSc1nnc(-c2ccncc2)o1)c1sc2ccccc2c1Cl | 30.1% |
| COc1ccc(NC(=O)Nc2ccc3nsnc3c2)cc1 | 23.7% |
| COc1ccc(CCNS(=O)(=O)c2ccc(F)cc2)cc1OC | 76.6% (active) |
| COc1cccc(N2CCN(C3CC(=O)N(c4ccc(Cl)cc4)C3=O)CC2)c1 (centres undefined) | 11.2% |
| CC(C)CCNC(=O)C1CCCN(S(=O)(=O)c2ccc(F)cc2)C1 (centres undefined) | -10.8% |
| Cc1cc(C(=O)COC(=O)CCCN2C(=O)c3ccccc3C2=O)c(C)n1C | -21.1% |
| CCCOc1ccc(C2NC(=O)NC(c3ccccc3)=C2C(C)=O)cc1OCC (centres undefined) | 37.3% |
| Cc1nc2c(C(=O)NCc3ccc4c(c3)OCO4)c[nH]n2c(=O)c1Cc1ccccc1F | 93.4% (active) |
| CCCc1nc2scc(-c3ccc(C)cc3)c2c(=O)n1N | 27.6% |
| Cc1cc([N+](=O)[O-])c(N2CCC[C@@H]2C(=O)O)c([N+](=O)[O-])c1 | 5.1% |
| O=C1CCCC2=C1C(c1ccccc1)n1c(s/c(=C/c3cccc(F)c3)c1=O)=N2 (centres undefined) | 49.7% |
| CCOCCn1c(C(C)C)nc2ccccc21 | 5.1% |
| COc1ccc(C)cc1NC(=O)c1[nH]c(C)c(C(C)=O)c1C | 34% |
| O=C(NCc1ccco1)c1cc2sccc2n1Cc1ccc(F)cc1 | 60.8% (active) |
| CCCCOCCCNC(=O)c1ccccc1OCC | -187% |
| CC1(c2ccccc2Cl)NC(=O)N(CC(=O)NC(=O)NCc2ccco2)C1=O (centres undefined) | 67.6% (active) |
| C=CCNC(=O)c1cc2nc(C3CC3)cc(C(F)F)n2n1 | 40% |
| COC(=O)C(C(=O)Nc1cccc(C)n1)C1CCCCCC1 (centres undefined) | 33.3% |

| SMILES | inhibition |
| --- | --- |
| CCOc1cc(/C=N/n2cnnc2)c(Br)cc1O | 43.2% |
| Cc1cc(C(F)(F)F)c(C#N)c(SCC(=O)NC2CC2)n1 | 17.2% |
| CC(C)(C)c1ccc(C(=O)NNC(=O)Cc2ccccc2)cc1 | 6.1% |
| COc1ccc(/C(O)=C2/C(=O)C(=O)N(CC3CCCO3)C2c2ccc(OC)c(OC)c2)cc1 (centres undefined) | 35.9% |
| COc1ccc(Cl)cc1C(=O)Nc1ccc(N(C)C(C)=O)cc1 | -206% |
| CC(=O)Nc1ccc(NC(=O)CSCc2cnn(-c3ccccc3)c2-n2cccc2)cc1 | 86.6% (active) |
| Cc1cc(C)cc(NC(=O)C2CCN(c3nc(C)cc(C)n3)CC2)c1 | 15.4% |
| Cn1c(=O)c2c(nc(N3CCCCCC3)n2CC(=O)c2ccc(Br)cc2)n(C)c1=O | 15.6% |
| COCCOC(=O)C1=C(C)Nc2nc(C)nn2C1c1ccccc1 (centres undefined) | 16.7% |
| CCOC(=O)c1ccc(N2C(=O)CC(N3CC(C)OC(C)C3)C2=O)cc1 (centres undefined) | 5.1% |
| CCC(=O)Nc1nc2ccccc2n1Cc1ccccc1C | -6.9% |
| O=C(Oc1cccnc1)c1cc2ccccc2oc1=O | 30.1% |
| CCC(C)(NC(=O)c1ccccn1)C(=O)NC1CCCCC1 (centres undefined) | 12.3% |
| Cc1nnc(SCC(=O)NCCOc2ccc(Cl)cc2)n1-c1ccccc1 | 37.2% |
| Cc1ccc(SC(=O)COc2ccc(C)c(C)c2)cc1 | 13.5% |
| N/C(Cc1ccc([N+](=O)[O-])cc1)=N\OC(=O)COc1ccc2ccccc2c1 | 4.4% |
| CC(C)Nc1nc(N(c2ccccc2)c2ccccc2)nc(-n2ccnc2)n1 | 29% |
| CCC(C)n1[nH]c(=O)cc1N (centres undefined) | -5.6% |
| COc1ccc(-c2nc(CS(=O)CC(=O)NCc3cccnc3)c(C)o2)cc1OC (centres undefined) | 47.2% |
| Cc1ccc(S(=O)(=O)c2c(N)n(C)c3nc4ccccc4nc23)cc1 | 14.2% |
| CCOC(=O)CSc1nc2c(sc(=S)n2CCc2ccccc2)c(=O)n1Cc1ccco1 | 66.9% (active) |
| COc1cc(/C=N/Nc2nn3cnnc3c3ccccc23)cc(OC)c1OC | 25.9% |
| Cc1cc(C)c2cc(CN(Cc3cccs3)Cc3nnnn3CC3CCCO3)c(=O)[nH]c2c1 (centres undefined) | 75.5% (active) |
| O=C(N1CCOCC1)N(Cc1ccccc1)c1ccccn1 | 8.5% |
